The results in this text go back to the supplement of paper PMC12340641.

In assay [1] the target is IKZF1 (dCK*-IKZF1 fusion in HEK293FT) (UniProt Q13422). Put plainly: inhibition of IKZF1 HTRF signal (DMSO = 0%, pomalidomide 10 uM = 100%); higher = lower IKZF1 protein level. Particulars: compound concentration: 5 uM, overnight (~20 h). The gist of the method:
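Values are percent inhibition of IKZF1 signal, normalised plate by plate against vehicle and a reference degrader. HEK293FT cells stably expressing an IKZF1 fusion were seeded at 2000 per well in 384-well plates and exposed to 5 μM compound in single wells overnight at 37 °C. After 30 min lysis at room temperature, lysates were incubated overnight with a commercial HTRF total-IKZF1 antibody kit, and the background-subtracted 665/620 nm time-resolved FRET ratio was read. On each plate, vehicle was set at 0% and the reference degrader at 100%.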
(In general: Time-resolved FRET reads energy transfer from a long-lived donor to a nearby acceptor.)

Another assay has as its system HEK293FT dCK*-only. Put plainly: relative growth in counter assay (no AraC = 100%, AraC + DMSO = 0%); higher = more growth rescue independent of IKZF1. As to conditions: compound concentration: 5 uM; AraC concentration: 0.3 uM; overnight pretreatment + 4 days AraC. A digest of the protocol: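 This counter assay used HEK293FT cells expressing only an engineered kinase construct, seeded at 300 per well in 384-well plates. Compound was added at 5 μM 2 h after seeding, and after overnight at 37 °C the cells received a nucleoside suicide substrate at 0.3 μM plus medium for 4 days. On day 5, nuclei stained with Hoechst 33342 were counted by imaging, and relative growth was normalised per plate; wells without suicide substrate were set at 100% and wells with substrate plus vehicle at 0%.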

The subject of the next assay is HEK293FT dCK*-IKZF1. Put plainly: relative growth recovery (pomalidomide 10 uM = 100%, DMSO = 0%); higher = more growth rescue (IKZF1 fusion degradation). Particulars: compound concentration: 5 uM; AraC concentration: 0.3 uM; overnight pretreatment + 4 days AraC. A digest of the protocol:
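On day 5, whole-well imaging was used to count Hoechst 33342-stained nuclei of HEK293FT cells stably carrying a deoxycytidine kinase–IKZF1 fusion. These cells had received 5 μM compound 2 h after seeding, followed after overnight at 37 °C by a nucleoside suicide substrate at 0.3 μM plus medium for 4 days. Growth recovery was normalised on each plate against a reference degrader and vehicle, which defined 100% and 0%, and values are duplicate means from separate days.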

Sequence of IKZF1 (dCK*-IKZF1 fusion in HEK293FT) (Q13422 whole entry, looked up, the tested form may be a part): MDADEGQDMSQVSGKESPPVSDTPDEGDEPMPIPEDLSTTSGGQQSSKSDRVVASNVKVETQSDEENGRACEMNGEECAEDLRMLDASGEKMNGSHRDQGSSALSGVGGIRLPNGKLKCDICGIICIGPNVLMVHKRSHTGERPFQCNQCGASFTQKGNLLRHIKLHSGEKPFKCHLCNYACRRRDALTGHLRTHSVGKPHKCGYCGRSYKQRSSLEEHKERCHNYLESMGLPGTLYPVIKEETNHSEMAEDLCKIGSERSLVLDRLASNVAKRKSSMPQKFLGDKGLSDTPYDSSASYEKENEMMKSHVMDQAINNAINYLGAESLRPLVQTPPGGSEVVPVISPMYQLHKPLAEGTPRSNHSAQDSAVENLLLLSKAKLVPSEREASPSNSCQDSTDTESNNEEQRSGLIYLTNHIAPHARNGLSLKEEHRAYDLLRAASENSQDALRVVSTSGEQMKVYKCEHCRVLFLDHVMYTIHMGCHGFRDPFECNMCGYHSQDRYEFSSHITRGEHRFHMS

`CCc1nc(N)nc(N)c1-c1ccc(Cl)cc1` [Pyrimethamine]: the “inhibition of IKZF1 HTRF signal” value in assay [1] was -52.5%. For the same molecule, the “relative growth in counter assay” value with HEK293FT dCK*-only was 3.76%. For the same molecule, the relative growth recovery in the assay on HEK293FT dCK*-IKZF1 is -1.87%.

`CN(C)c1ccc(C(=C2C=CC(=[N+](C)C)C=C2)c2ccc(N(C)C)cc2)cc1`: in assay [1], the “inhibition of IKZF1 HTRF signal” value is -12.9%. The “relative growth in counter assay” value in the assay on HEK293FT dCK*-only is -35.1%. Further, the relative growth recovery in the assay on HEK293FT dCK*-IKZF1 was -13.1%.

For `Cc1cc(C)nc(NS(=O)(=O)c2ccc(N)cc2)n1`, in assay [1], the “inhibition of IKZF1 HTRF signal” value is -24.1%. In addition, the “relative growth in counter assay” value with HEK293FT dCK*-only was found to be 2.2%. Also, in the assay with HEK293FT dCK*-IKZF1, the relative growth recovery is -1.69%.

Take `CN[C@H]1CC[C@@H](c2ccc(Cl)c(Cl)c2)c2ccccc21`: the “inhibition of IKZF1 HTRF signal” value in assay [1] was -23.8%. Besides, in the assay with HEK293FT dCK*-only, the “relative growth in counter assay” value worked out at 0.69%. For the same molecule, the relative growth recovery with HEK293FT dCK*-IKZF1 was -1.94%.

As for `Nc1ccc2cc3ccc(N)cc3nc2c1`, the “inhibition of IKZF1 HTRF signal” value in assay [1] was 62.9%. Further, in the assay with HEK293FT dCK*-only, the “relative growth in counter assay” value was -35.1%. The relative growth recovery in the assay on HEK293FT dCK*-IKZF1 was -15%.

Turning to `CCOC(=O)CC(=O)N1CCSC1COc1ccccc1OC` (stereo unspecified) [Moguisteine], in assay [1], the “inhibition of IKZF1 HTRF signal” value is -1.23%. The “relative growth in counter assay” value in the assay with HEK293FT dCK*-only is 6.33%. Moreover, the relative growth recovery in the assay on HEK293FT dCK*-IKZF1 is -0.775%.

`COc1cc(NS(=O)(=O)c2ccc(N)cc2)nc(OC)n1`: the “inhibition of IKZF1 HTRF signal” value in assay [1] was -24.5%. Further, the “relative growth in counter assay” value in the assay with HEK293FT dCK*-only is -0.83%. In the assay on HEK293FT dCK*-IKZF1, the relative growth recovery is -4.54%.

With `N#Cc1ccc(O[C@H]2CC[C@H](NC(=O)c3ccc(N4CCC(CN5CCN(c6cc7c(cc6F)C(=O)N(C6CCC(=O)NC6=O)C7=O)CC5)CC4)nn3)CC2)cc1Cl` (stereo partly specified), the “inhibition of IKZF1 HTRF signal” value in assay [1] was -5.24%. For the same molecule, the “relative growth in counter assay” value in the assay on HEK293FT dCK*-only was determined as 6.3%. In addition, the relative growth recovery in the assay with HEK293FT dCK*-IKZF1 is -0.69%.

In the case of `COC(=O)Nc1nc2cc(C(=O)c3cccs3)ccc2[nH]1` [nocodazole], in assay [1], the “inhibition of IKZF1 HTRF signal” value was -12%. Besides, the “relative growth in counter assay” value in the assay with HEK293FT dCK*-only is -33%. Further, the relative growth recovery in the assay with HEK293FT dCK*-IKZF1 was -11.6%.

Take `C[C@@H]1CC2C3CCC4=CC(=O)C=C[C@]4(C)[C@@]3(F)[C@@H](O)C[C@]2(C)[C@H]1C(=O)CO` (stereo partly specified): the “inhibition of IKZF1 HTRF signal” value in assay [1] turned out to be 19.4%. Besides, the “relative growth in counter assay” value in the assay on HEK293FT dCK*-only is -5.74%. The relative growth recovery in the assay with HEK293FT dCK*-IKZF1 is -0.19%.

For `COc1cc(C(=O)NS(=O)(=O)c2ccccc2C)ccc1Cc1cn(C)c2ccc(NC(=O)OC3CCCC3)cc12` [Zafirlukast (Accolate)], the “inhibition of IKZF1 HTRF signal” value in assay [1] is -6.19%. The “relative growth in counter assay” value with HEK293FT dCK*-only was found to be 0.38%. In the assay with HEK293FT dCK*-IKZF1, the relative growth recovery stood at 0.805%.

On to `CCN(CC)CCCCC(NC(=O)c1ccc([N+](=O)[O-])cc1)c1ccccc1` (stereo unspecified) [nibentan], for which, in assay [1], the “inhibition of IKZF1 HTRF signal” value was -51.4%. Also, in the assay on HEK293FT dCK*-only, the “relative growth in counter assay” value came out at 11.1%. Also, in the assay with HEK293FT dCK*-IKZF1, the relative growth recovery was determined as 1.83%.
